# Source: the supplement of paper PMC12645437, “Orthogonal IMiD-Degron Pairs Induce Selective Protein Degradation in Cells” (ACS Chemical Biology, 2025)
# In all, about 8,300 sequences were measured (“log2 fold change of degron read counts, EGFP-low vs EGFP+ sorted cells (limma voom), compound-induced degradation”: median about -1.1, highest 2% from about 3.2 on). The entries come from a sample that favours the highest values as a whole.
# B1: 46F_47D_49N_50V_52G_53A_54T_55F_67L_, Q9UKT9 (peptide)
# chain: FDCNVCGATFTQKGNLLRHIKL
# B2: 46F_47E_49P_50I_52G_53H_54Y_55F_67L_, Q9UKT9 (peptide)
# chain: FECPICGHYFTQKGNLLRHIKL
# B3: 46F_47E_49D_50V_52G_53A_54W_55F_67L_, Q9UKT9 (peptide)
# chain: FECDVCGAWFTQKGNLLRHIKL
# B4: 46F_47W_49N_50I_52G_53A_54A_55F_67L_, Q9UKT9 (peptide)
# chain: FWCNICGAAFTQKGNLLRHIKL
# B5: 46F_47E_49N_50I_52G_53A_54A_55F_67L_, Q9UKT9 (peptide)
# chain: FECNICGAAFTQKGNLLRHIKL
# B6: 46F_47A_49N_50I_52G_53A_54A_55F_67L_, Q9UKT9 (peptide)
# chain: FACNICGAAFTQKGNLLRHIKL
# B7: 46F_47Q_49N_50I_52G_53A_54A_55F_67L_, Q9UKT9 (peptide)
# chain: FQCNICGAAFTQKGNLLRHIKL
# B8: 46F_47Y_49N_50I_52G_53A_54A_55F_67L_, Q9UKT9 (peptide)
# chain: FYCNICGAAFTQKGNLLRHIKL
# B9: 46F_47R_49N_50I_52G_53A_54A_55F_67L_, Q9UKT9 (peptide)
# chain: FRCNICGAAFTQKGNLLRHIKL
# B10: 46F_47C_49E_50Q_52G_53A_54N_55F_67L_, Q9UKT9 (peptide)
# chain: FCCEQCGANFTQKGNLLRHIKL
# B11: 46F_47H_49P_50I_52G_53H_54P_55F_67L_, Q9UKT9 (peptide)
# chain: FHCPICGHPFTQKGNLLRHIKL
# B12: 46L_47F_49E_50I_52G_53F_54M_55C_67L_, Q9UKT9 (peptide)
# chain: LFCEICGFMCTQKGNLLRHIKL
# B13: 46F_47R_49E_50I_52G_53R_54I_55F_67L_, Q9UKT9 (peptide)
# chain: FRCEICGRIFTQKGNLLRHIKL
# B14: 46F_47S_49N_50Q_52G_53A_54V_55F_67L_, Q9UKT9 (peptide)
# chain: FSCNQCGAVFTQKGNLLRHIKL
# B15: 46F_47D_49E_50V_52G_53A_54K_55F_67L_, Q9UKT9 (peptide)
# chain: FDCEVCGAKFTQKGNLLRHIKL
# B16: 46F_47I_49E_50V_52G_53A_54K_55F_67L_, Q9UKT9 (peptide)
# chain: FICEVCGAKFTQKGNLLRHIKL
# B17: 46F_47S_49E_50V_52G_53A_54K_55F_67L_, Q9UKT9 (peptide)
# chain: FSCEVCGAKFTQKGNLLRHIKL
# B18: 46F_47G_49E_50V_52G_53A_54K_55F_67L_, Q9UKT9 (peptide)
# chain: FGCEVCGAKFTQKGNLLRHIKL
# B19: 46F_47W_49E_50V_52G_53A_54K_55F_67L_, Q9UKT9 (peptide)
# chain: FWCEVCGAKFTQKGNLLRHIKL
# B20: 46F_47E_49E_50V_52G_53A_54K_55F_67L_, Q9UKT9 (peptide)
# chain: FECEVCGAKFTQKGNLLRHIKL
# B21: 46F_47K_49E_50V_52G_53A_54K_55F_67L_, Q9UKT9 (peptide)
# chain: FKCEVCGAKFTQKGNLLRHIKL
# B22: 46F_47R_49E_50V_52G_53A_54K_55F_67L_, Q9UKT9 (peptide)
# chain: FRCEVCGAKFTQKGNLLRHIKL
# B23: 46F_47L_49E_50V_52G_53A_54K_55F_67L_, Q9UKT9 (peptide)
# chain: FLCEVCGAKFTQKGNLLRHIKL
# B24: 46F_47Q_49E_50V_52G_53A_54K_55F_67L_, Q9UKT9 (peptide)
# chain: FQCEVCGAKFTQKGNLLRHIKL
# B25: 46F_47A_49E_50V_52G_53A_54K_55F_67L_, Q9UKT9 (peptide)
# chain: FACEVCGAKFTQKGNLLRHIKL
# B26: 46F_47M_49E_50V_52G_53A_54K_55F_67L_, Q9UKT9 (peptide)
# chain: FMCEVCGAKFTQKGNLLRHIKL
# B27: 46F_47Y_49P_50Q_52G_53A_54H_55F_67L_, Q9UKT9 (peptide)
# chain: FYCPQCGAHFTQKGNLLRHIKL
# B28: 46F_47F_49P_50Q_52G_53A_54E_55F_67L_, Q9UKT9 (peptide)
# chain: FFCPQCGAEFTQKGNLLRHIKL
# Target: T1, CRBN, Q96SW2
# T1 chain: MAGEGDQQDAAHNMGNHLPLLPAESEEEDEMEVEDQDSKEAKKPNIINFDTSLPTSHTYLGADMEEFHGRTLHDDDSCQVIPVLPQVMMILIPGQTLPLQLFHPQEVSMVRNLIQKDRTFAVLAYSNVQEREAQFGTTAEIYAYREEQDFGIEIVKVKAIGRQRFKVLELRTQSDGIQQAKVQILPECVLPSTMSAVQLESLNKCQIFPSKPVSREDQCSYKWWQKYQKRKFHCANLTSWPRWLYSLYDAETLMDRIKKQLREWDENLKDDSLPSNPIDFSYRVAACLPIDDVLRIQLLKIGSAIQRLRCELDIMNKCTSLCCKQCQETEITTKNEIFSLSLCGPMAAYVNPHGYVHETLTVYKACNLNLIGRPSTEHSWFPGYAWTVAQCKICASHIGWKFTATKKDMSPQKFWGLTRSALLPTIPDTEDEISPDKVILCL
# Experiment: log2 fold change of degron read counts, EGFP-low vs EGFP+ sorted cells (limma voom), compound-induced degradation; higher = more compound-induced degradation of the degron-EGFP fusion; degrons are variants of IKZF1/3 zinc finger 2; compound dose not given here
# Conditions: Jurkat, 18 h
# [1] = compound: compound 19 (5-tert-butyl-thalidomide)
# [2] = compound: compound 22 (5-morpholino-thalidomide)
# [3] = compound: compound 33 (diphenyl IMiD analogue)
# 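Also: pooled lentiviral library of zinc finger degron-EGFP fusions in mCherry-positive Jurkat cells, FACS-sorted after compound exposure, with degron abundance counted by next-generation sequencing.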
Sequence,log2 fold change of degron read counts [1],log2 fold change of degron read counts [2],log2 fold change of degron read counts [3],log2 fold change of degron read counts (compound: thalidomide)
B1,-1.91,-2.32,-1.24,-1.1
B2,-2.41,-2.69,-1.81,-1.2
B3,-3.45,-3.71,-2.2,-2.52
B4,2.29,3.32,1.66,0.348
B5,0.374,-0.891,1.05,2.1
B6,2.77,2.64,0.592,0.334
B7,1.01,2.28,1.53,3.39
B8,2.66,2.97,1.81,-0.259
B9,1.09,1.5,1.96,1.32
B10,-1.5,-1.89,-0.599,-1.3
B11,0.356,-0.486,1.11,-0.0778
B12,3.2,3.12,1.56,1.17
B13,-2.12,-2.31,-0.593,-0.94
B14,-1.79,-1.84,-0.0126,-1.8
B15,1.57,-0.744,-2.09,0.993
B16,-0.59,2.35,0.972,2.68
B17,3.08,1.75,-0.985,1.45
B18,3.69,1.3,-1.12,1.16
B19,3.74,3.86,1.64,1.54
B20,0.451,-1.55,-0.965,2.59
B21,-1.41,-3.28,-3.54,-1.57
B22,-0.518,-0.4,0.471,1.09
B23,0.27,-1.55,-0.283,1.49
B24,0.414,2.98,0.135,3.4
B25,3.92,2.02,-1.57,0.889
B26,0.0707,-0.168,0.454,0.604
B27,0.451,1.45,1.13,-0.932
B28,-0.388,-1.02,-0.943,-1.93
